Assay [1] is described as follows: optical density shifts of acrAB sulA E. coli – strain DRC41, OD650, 48 h, E. coli filamentation inducer project, primary screen (AID 1152).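 Also: E. coli MC1000 strain DRC41 lacking acrAB efflux pump and sulA.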 The conditions noted are these: higher = more signal, called active from +8 up or from −8 down.
The nature of assay [2]: probe aLefty1 binding on compound microarray – biochemical, small-molecule microarray, 635/667 nm fluorescence, primary screen (AID 1153).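 Also: score merges spot fluorescence with signal-to-noise ratio from the scanned slide images.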 The conditions noted are these: higher = more signal.
Assay [3] can be described thus: plasmodial surface anion channel blockers, osmotic lysis – cell-based, P. falciparum Indochina, OD700, 1 h, primary screen (AID 1154). The conditions noted are these: P. falciparum Indochina infected RBC osmotic lysis, higher = more signal, called active from +8 up or from −8 down.
The nature of assay [4]: plasmodial surface anion channel blockers, osmotic lysis – cell-based, P. falciparum Indochina, OD700, 2 h, primary screen (AID 1155).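 Also: lysis reports solute entry through the parasite surface anion channel PSAC.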 To be noted: P. falciparum Indochina infected erythrocytes, higher = more signal, called active from +8 up or from −8 down.
Assay [5] in a line: changes in parasitized red cell lysis, either direction – P. falciparum Indochina, OD700, 3 h, PSAC antagonist project, primary screen (AID 1156). To be noted: P. falciparum-infected erythrocytes, osmotic lysis, higher = more signal, called active from +8 up or from −8 down.
Assay [6] can be described thus: plasmodial surface anion channel blockers, osmotic lysis – cell-based, P. falciparum Indochina, OD700, 18 h, primary screen (AID 1157). To be noted: P. falciparum Indochina infected erythrocytes, osmotic lysis OD700, 18 h; higher = more signal, called active from +8 up or from −8 down.
Assay [7] can be described thus: S6 kinase pathway phospho-S6 level changes – cell-based, A549, cytoblot, luminescence, serum-stimulated, primary screen (AID 1158).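 Also: serum-stimulated A549 lung adenocarcinoma cells; signal is phosphorylated S6 detected by cytoblot immunostaining with HRP secondary.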 The conditions noted are these: 5 h, higher = more signal.
The target in assay [8] is NADPH oxidase 2 (Homo sapiens) (UniProt P04839). Kind of assay: compounds shifting NOX2 Amplex Red fluorescence – cell-based, HEK293-NOX2, PMA-stimulated, NOX inhibitor project, primary screen (AID 1159). Also: test concentration not given here. The conditions noted are these: 45 min, higher = more signal, called active from +8 up or from −8 down.
Assay [9] deals with NADPH oxidase 4 (Homo sapiens) (UniProt Q9NPH5). The assay can be described thus: compounds shifting NOX4 Amplex Red fluorescence – cell-based, HEK293-NOX4, tetracycline-induced, NOX inhibitor project, primary screen (AID 1160). The conditions noted are these: HEK293-NOX4, Amplex Red H2O2 fluorescence, 45 min; higher = more signal, called active from +8 up or from −8 down.
The target of assay [10] is NADPH oxidase 5 (Homo sapiens) (UniProt Q96PH1). Kind of assay: compounds shifting NOX5 Amplex Red fluorescence – cell-based, HEK293-NOX5, NOX inhibitor project, primary screen (AID 1161). The conditions noted are these: HEK293-NOX5, ionomycin, 45 min, higher = more signal.
Assay [11] is described as follows: compound effects on lung adenocarcinoma cell viability – A549, calcein-AM fluorescence, 48 h, basal, profiling panel (AID 1162). Also: test concentration not given here. To be noted: higher = more signal.
The nature of assay [12]: compound effects on differentiated 3T3-L1 adipocyte viability – cell-based, 3T3-L1 adipocytes, calcein-AM fluorescence, 48 h, basal, profiling panel (AID 1163). Also: test concentration not given here. To be noted: 3T3-L1 adipocytes viability, higher = more signal.
A short description of assay [13]: compound effects on hepatocellular carcinoma cell viability – HepG2, calcein-AM fluorescence, 48 h, basal, profiling panel (AID 1164). Also: test concentration not given here. The conditions noted are these: higher = more signal.
The nature of assay [14]: compound effects on multiple myeloma cell viability – MM1S, calcein-AM fluorescence, 48 h, basal, profiling panel (AID 1165). Also: test concentration not given here. The conditions noted are these: higher = more signal.
Assay [15] can be described thus: calcein-AM signal in unstimulated myeloma cells – cell-based, calcein-AM fluorescence, 48 h, PK04 Diversity Set, profiling panel (AID 1166).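 Also: cells grown under basal conditions without added stimulus; test concentration not given here.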 To be noted: RPMI8226 myeloma viability, higher = more signal.
A short description of assay [16]: JC-1 mitochondrial signal, unstimulated HepG2 cells – cell-based, JC-1 fluorescence, 24 h, 100 nL compound, profiling panel (AID 1167). Also: test concentration not given here. To be noted: HepG2 mitochondrial potential, higher = more signal.
The nature of assay [17]: JC-1 mitochondrial signal, unstimulated adipocytes – cell-based, JC-1 fluorescence, 3T3-L1 adipocytes, 24 h, 100 nL compound, profiling panel (AID 1168). Also: test concentration not given here. To be noted: JC-1 mitochondrial fluorescence, higher = more signal, called active from +8 up or from −8 down.
Assay [18] is described as follows: JC-1 mitochondrial signal, unstimulated myeloma cells – cell-based, JC-1 fluorescence, RPMI8226, 24 h, 100 nL compound, profiling panel (AID 1169). Also: test concentration not given here. To be noted: JC-1 mitochondrial potential fluorescence, higher = more signal.
The nature of assay [19]: JC-1 mitochondrial signal, unstimulated MM1S myeloma – cell-based, JC-1 fluorescence, 24 h, 100 nL compound, profiling panel (AID 1170). Also: test concentration not given here. The conditions noted are these: MM1S mitochondrial potential, higher = more signal.
The nature of assay [20]: resazurin metabolic signal in A549 cells – cell-based, resazurin fluorescence, 24 h, PK04 Diversity Set, profiling panel (AID 1171). Also: test concentration not given here. The conditions noted are these: A549 viability, higher = more signal, called active from +8 up or from −8 down. In general terms: Resazurin is reduced to fluorescent resorufin, in cell work by metabolically active cells.

The source made the active and inactive calls.

NADPH oxidase 2 (Homo sapiens), sequence (P04839 whole entry, looked up): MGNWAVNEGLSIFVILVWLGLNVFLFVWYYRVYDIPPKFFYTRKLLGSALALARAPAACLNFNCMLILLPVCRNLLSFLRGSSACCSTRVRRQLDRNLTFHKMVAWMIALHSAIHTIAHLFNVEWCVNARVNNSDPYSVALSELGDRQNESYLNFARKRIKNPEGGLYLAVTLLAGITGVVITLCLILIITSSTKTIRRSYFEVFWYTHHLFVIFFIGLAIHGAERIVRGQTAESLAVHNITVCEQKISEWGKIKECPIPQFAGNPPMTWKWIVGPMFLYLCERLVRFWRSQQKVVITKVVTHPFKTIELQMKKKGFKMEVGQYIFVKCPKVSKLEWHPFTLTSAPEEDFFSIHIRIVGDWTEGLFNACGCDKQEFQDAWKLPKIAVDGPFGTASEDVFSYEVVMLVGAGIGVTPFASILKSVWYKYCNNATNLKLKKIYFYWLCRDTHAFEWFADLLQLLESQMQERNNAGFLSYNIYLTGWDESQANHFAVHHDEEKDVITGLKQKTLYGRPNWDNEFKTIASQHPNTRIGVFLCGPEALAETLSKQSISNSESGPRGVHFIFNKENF
NADPH oxidase 5 (Homo sapiens), sequence (Q96PH1 whole entry, looked up): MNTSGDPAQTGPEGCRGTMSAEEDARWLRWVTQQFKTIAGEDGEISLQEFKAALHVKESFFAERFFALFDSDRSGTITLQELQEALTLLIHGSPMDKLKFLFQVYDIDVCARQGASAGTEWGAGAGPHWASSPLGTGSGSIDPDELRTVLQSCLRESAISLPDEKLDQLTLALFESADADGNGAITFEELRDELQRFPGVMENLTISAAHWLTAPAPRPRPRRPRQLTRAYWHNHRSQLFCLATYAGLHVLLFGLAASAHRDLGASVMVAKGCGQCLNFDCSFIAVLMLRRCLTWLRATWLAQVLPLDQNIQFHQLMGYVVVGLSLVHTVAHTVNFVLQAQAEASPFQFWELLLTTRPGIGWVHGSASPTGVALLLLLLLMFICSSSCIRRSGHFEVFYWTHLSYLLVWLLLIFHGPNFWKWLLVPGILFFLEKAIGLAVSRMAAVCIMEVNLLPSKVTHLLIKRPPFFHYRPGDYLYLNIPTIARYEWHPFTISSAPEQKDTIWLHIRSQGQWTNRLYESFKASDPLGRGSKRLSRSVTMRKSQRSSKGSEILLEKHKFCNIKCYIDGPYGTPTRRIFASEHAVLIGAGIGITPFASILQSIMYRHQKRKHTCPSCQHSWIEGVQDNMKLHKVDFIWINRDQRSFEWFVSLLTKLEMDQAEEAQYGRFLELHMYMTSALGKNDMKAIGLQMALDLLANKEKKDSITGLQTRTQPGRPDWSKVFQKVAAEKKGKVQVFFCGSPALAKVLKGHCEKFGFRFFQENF
NADPH oxidase 4 (Homo sapiens), sequence (Q9NPH5 whole entry, looked up): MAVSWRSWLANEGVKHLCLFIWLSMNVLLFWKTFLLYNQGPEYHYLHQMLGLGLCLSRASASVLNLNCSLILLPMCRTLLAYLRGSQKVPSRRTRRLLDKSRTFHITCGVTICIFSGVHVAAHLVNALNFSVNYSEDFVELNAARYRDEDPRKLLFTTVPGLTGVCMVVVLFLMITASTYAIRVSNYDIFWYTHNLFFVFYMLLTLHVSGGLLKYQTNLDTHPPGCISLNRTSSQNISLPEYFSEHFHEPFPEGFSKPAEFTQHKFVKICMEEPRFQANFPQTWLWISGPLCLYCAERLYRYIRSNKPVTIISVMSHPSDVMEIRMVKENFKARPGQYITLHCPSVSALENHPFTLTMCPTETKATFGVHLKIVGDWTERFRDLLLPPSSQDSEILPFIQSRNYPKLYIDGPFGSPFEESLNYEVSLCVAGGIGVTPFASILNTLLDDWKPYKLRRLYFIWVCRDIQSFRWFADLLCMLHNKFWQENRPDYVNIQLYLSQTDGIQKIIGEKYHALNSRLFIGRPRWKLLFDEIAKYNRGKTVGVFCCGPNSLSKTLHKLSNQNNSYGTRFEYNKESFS

As to `COC(=O)[C@@]1(Cc2ccc(F)cc2)[C@H]2c3cc(C(=O)N(C)C)n(Cc4ccc(O)c(OC)c4)c3C[C@H]2CN1C(=O)c1ccccc1`, the z-score is -1.45 (inactive) in [1]; 3.77 (inactive) in assay [3]; -0.164 (inactive) in [4]; 1.74 (inactive) in assay [5]; -1.74 (inactive) in assay [6]; 2 in [7]. Also, the z-score in assay [8] was -2.68 (inactive); in [9], -5.32 (inactive); in assay [10], -1.16; in assay [11], 0.511; in assay [12], 0.997; in [13], -0.269. Also, the z-score in assay [14] is -0.0229; in [15] it was -1.92; in assay [16], 0.766; in assay [17], -0.475 (inactive); in assay [18] it was -0.379; in assay [19], -1.63. In addition, in assay [20], the z-score is -0.88 (inactive). Moreover, the composite z-score in [2] turned out to be 0.681.

On to `CC(C)C[C@@H]1NC(=O)[C@@]23C(=O)N[C@@H](Cc4ccccc4)C2[C@H](C)[C@@]2(C)O[C@H]2C3/C=C/C/C=C\CNC(=O)[C@@H](C)NC1=O` (stereo not given in full), for which the z-score in assay [1] is 0.767 (inactive); in assay [3], 0.961 (inactive); in [4], -1.13 (inactive); in assay [5], -0.826 (inactive); in [6], -0.967 (inactive); in assay [7], 0.338. Besides, the z-score is 0.848 (inactive) in assay [8]; 1.65 (inactive) in assay [9]; 0.953 in assay [10]; -0.366 in assay [11]; 0.718 in assay [12]; -0.0346 in assay [13]. Besides, the z-score is 0.761 in assay [14]; -1.12 in assay [15]; 0.991 in assay [16]; 0.625 (inactive) in [17]; 0.207 in assay [18]; -0.342 in assay [19]. The z-score in assay [20] was 1.16 (inactive). This compound also registered a composite z-score in assay [2] of -0.444.

For `CCOC(=O)C1=C[C@@H](c2ccccc2)N(S(=O)(=O)c2ccc(C)cc2)[C@H]1c1ccccc1`, the z-score was -0.388 (inactive) in [1]; 13.8 (active) in assay [3]; 2.21 (inactive) in assay [4]; -0.657 (inactive) in assay [5]; 0.708 (inactive) in [6]; -0.8 in assay [7]. Moreover, the z-score in assay [8] is -0.395 (inactive); in assay [9] it was -0.395 (inactive); in assay [10] it was 0.565; in assay [11], -0.834; in assay [12], -0.926; in assay [13] it was -0.813. The z-score is -1.14 in [14]; -1.16 in [15]; 1.62 in assay [16]; -2.52 (inactive) in [17]; -0.368 in assay [18]; -0.0131 in assay [19]. Besides, in [20], the z-score is 0.537 (inactive). The same compound registered a composite z-score in [2] of 0.119.

For the compound `O=C1O[C@H](c2ccccc2)[C@H](c2ccccc2)N2[C@H]1[C@@H](C(=O)O)[C@]1(C(=O)Nc3ccc(C#CC4(O)CCCCCC4)cc31)[C@H]2c1ccc(O)cc1`, the z-score was 2.05 (inactive) in [1]; -0.224 (inactive) in assay [3]; -0.925 (inactive) in assay [4]; -2.31 (inactive) in assay [5]; -1.16 (inactive) in [6]; 1.65 in assay [7]. Moreover, the z-score is 0.867 (inactive) in [8]; -0.353 (inactive) in assay [9]; -1.06 in [10]; -0.167 in assay [11]; 0.685 in [12]; -0.714 in assay [13]. The z-score in assay [14] was -0.217; in assay [15], 0.265; in [16] it was -0.482; in assay [17] it was -0.559 (inactive); in assay [18], -0.0905; in assay [19], -0.705. Moreover, the z-score in assay [20] is 0.976 (inactive). In assay [2], the composite z-score is 0.0355.

Values taken from PubChem BioAssay.
